This note sets out measurements from PubChem BioAssay (NCATS).

Records with an inconclusive call do not appear. Unmarked numbers belong to inactive results. Activity calls are given as the source filed them. The call rests on the fitted dose curve.
On the % scale 0 is the no-effect control and ±100 the full control effect; potency means the concentration at half of the fitted maximal effect.

The experiment in a line: qHTS assay for small molecule disruptors of the mitochondrial membrane potential - 1 hr assay (AID 651754). Further: nearly all actives have a fitted effect of over 35% in size. Particulars: series mostly up to 92.2 µM; ratio change, negative = depolarisation: at the top concentration. An excerpt: National Center for Advancing Translational Sciences [NCATS]
NIH Chemical Genomics Center [NCGC]
National Institutes of Environmental Health Sciences [NIEHS]
National Toxicology Program [NTP]
Mitochondrial membrane potential (MMP), one of the parameters for mitochondrial function, is generated by mitochondrial electron transport chain that creates an electrochemical gradient by a series of redox reactions. This gradient drives the synthesis of ATP, a crucial molecule for various cellular processes. Measuring MMP in living cells is commonly used to assess the effect of chemicals on mitochondrial function. […] The dye accumulates in the mitochondria of healthy cells as aggregates, with red fluorescence. The mitochondrial potential collapses and the dye can no longer accumulate in the mitochondria and remains in the cytoplasm in monomers, with green fluorescence.
2,000 HepG2 cells in 5 uL/well were dispensed into black, clear-bottom 1536-well plates using a Multidrop Combi (Thermo Scientific) dispenser. The assay plates were incubated overnight at 37C to allow cells to attach to the wells, followed by the transfer of 23 nL compound or DMSO vehicle by a pin tool (Kalypsys). The plates were incubated for 1 hr at 37C and 5% CO2, followed by the addition of 5 uL of 2X Mito-MPS dye (BD Biosciences) into each well using Flying Reagent Dispenser (Aurora Discovery) and then following 30 min incubation at 37C. Fluorescence intensity (490nm excitation and 535nm emission for monomers; and 540nm excitation and 590nm emissions for aggregates) was measured using an Envision plate reader.
On to `Cc1ccc(O)c(C)c1`, for which the “ratio change, negative = depolarisation” value was 4.09%.

With `Clc1ccc2ccccc2c1`, the “ratio change, negative = depolarisation” value was -2.34%.

As to `c1ccc(OP(Oc2ccccc2)Oc2ccccc2)cc1`, the “ratio change, negative = depolarisation” value was 3.4%.

For the molecule `NC(=S)Nc1ccccc1`, the Potency result is “inactive”.

In the case of `ClC1=C(Cl)C2(Cl)C3C(Cl)C=CC3C1(Cl)C2(Cl)Cl` (stereo not given), the “ratio change, negative = depolarisation” value is -6.09%.

In the case of `COC1=CC(=O)O[C@@H](/C=C/c2ccc3c(c2)OCO3)C1`, the “ratio change, negative = depolarisation” value is 6.5%.

Turning to `Nc1c(Cl)c(Cl)nc(C(=O)O)c1Cl`, the “ratio change, negative = depolarisation” value is -0.615%.

For the molecule `C=CC1CC=CCC1` (stereo not given), the “ratio change, negative = depolarisation” value was 4.83%.

Turning to `CCN(CC)c1ccccc1`, the “ratio change, negative = depolarisation” value was 4%.

Regarding `O=NN(c1ccccc1)c1ccccc1`, the “ratio change, negative = depolarisation” value is 2.6%.

Consider `C=CC(=O)OCC`, for which the “ratio change, negative = depolarisation” value was 7.22%.

Turning to `c1ccc2c(c1)CCCC2`, the “ratio change, negative = depolarisation” value was 3.09%.

As for `CCSC(=O)Cl`, the “ratio change, negative = depolarisation” value is -3.74%.

For the molecule `CCCCCCCCCc1ccc(O)cc1`, the Potency is 10.6 µM (active).

For `CC(C)(C)OOC(C)(C)C`, the “ratio change, negative = depolarisation” value is -5.34%.

On to `C[C@H]1CCCC(=O)CCC/C=C/c2cc(O)cc(O)c2C(=O)O1`, for which the Potency was 37.6 µM (active).

As for `O=C1C(Cl)=C(Cl)C(=O)C(Cl)=C1Cl`, the “ratio change, negative = depolarisation” value is 1.54%.

In the case of `O=[N+]([O-])c1ccc(Cl)c(Cl)c1`, the “ratio change, negative = depolarisation” value was 2%.

On to `C=CCOC(=O)c1ccccc1N`, for which the “ratio change, negative = depolarisation” value is -3.65%.

As for `O=C(O)COc1ccc(Cl)cc1Cl`, the Potency result is “inactive”.

`c1nc[nH]n1`: the “ratio change, negative = depolarisation” value was 0.402%.

Regarding `Brc1ccccc1`, the “ratio change, negative = depolarisation” value was -4.19%.

As for `CC(=O)[O-].CC(=O)[O-].O.O.O.[Pb+2]`, the Potency entry was “inactive”.

On to `CCOP(=S)(OCC)SCSC(C)(C)C`, for which the “ratio change, negative = depolarisation” value was -9.51%.

Regarding `C=CC(C)=O`, the “ratio change, negative = depolarisation” value is 1.65%.

Take `OCC1CO1` (stereo not given): the “ratio change, negative = depolarisation” value is 7.06%.

In the case of `CN=C=S`, the “ratio change, negative = depolarisation” value was -0.159%.

As for `Cc1cccc(C#N)c1`, the “ratio change, negative = depolarisation” value is 0.835%.

Regarding `ClC(Cl)=C(Cl)Cl`, the Potency result was “inactive”.

Consider `CCc1cccc(CC)c1N(COC)C(=O)CCl`, for which the “ratio change, negative = depolarisation” value was 5.25%.

With `CCCC(=O)Cl`, the “ratio change, negative = depolarisation” value is 6.52%.

In the case of `CC(Cl)Cl`, the “ratio change, negative = depolarisation” value was 8.2%.

With `C1CCC2CCCCC2C1` (stereo not given), the “ratio change, negative = depolarisation” value is 1.63%.

As for `C=C(Cl)Cl`, the “ratio change, negative = depolarisation” value was 3.89%.

`C=C(C)C(=O)OCC1CO1` (stereo not given): the “ratio change, negative = depolarisation” value is 7.44%.

Consider `C[N+](C)(C)Cc1ccccc1`, for which the “ratio change, negative = depolarisation” value was 8.47%.

On to `COC(=O)NC(=S)Nc1ccccc1NC(=S)NC(=O)OC`, for which the “ratio change, negative = depolarisation” value is -3.2%.

For the molecule `CCCCCCCC(=O)Cl`, the “ratio change, negative = depolarisation” value was -1.58%.

With `BrCCBr`, the “ratio change, negative = depolarisation” value is -1.7%.

Consider `O=C=NC1CCCCC1`, for which the Potency result is “inactive”.
